Test results: ChEMBL document CHEMBL2218924, “A broad activity screen in support of a chemogenomic map for kinase signalling research and drug discovery” (Biochem J, 2013)

How the values were obtained:
[1] = molecular target: Tyrosine-protein kinase SYK (Homo sapiens) (UniProt P43405); settings: at 10 µM
[2] = molecular target: T1, Mitogen-activated protein kinase kinase kinase 7 (Homo sapiens) (UniProt O43318); settings: at 1 µM
T1 sequence (whole entry): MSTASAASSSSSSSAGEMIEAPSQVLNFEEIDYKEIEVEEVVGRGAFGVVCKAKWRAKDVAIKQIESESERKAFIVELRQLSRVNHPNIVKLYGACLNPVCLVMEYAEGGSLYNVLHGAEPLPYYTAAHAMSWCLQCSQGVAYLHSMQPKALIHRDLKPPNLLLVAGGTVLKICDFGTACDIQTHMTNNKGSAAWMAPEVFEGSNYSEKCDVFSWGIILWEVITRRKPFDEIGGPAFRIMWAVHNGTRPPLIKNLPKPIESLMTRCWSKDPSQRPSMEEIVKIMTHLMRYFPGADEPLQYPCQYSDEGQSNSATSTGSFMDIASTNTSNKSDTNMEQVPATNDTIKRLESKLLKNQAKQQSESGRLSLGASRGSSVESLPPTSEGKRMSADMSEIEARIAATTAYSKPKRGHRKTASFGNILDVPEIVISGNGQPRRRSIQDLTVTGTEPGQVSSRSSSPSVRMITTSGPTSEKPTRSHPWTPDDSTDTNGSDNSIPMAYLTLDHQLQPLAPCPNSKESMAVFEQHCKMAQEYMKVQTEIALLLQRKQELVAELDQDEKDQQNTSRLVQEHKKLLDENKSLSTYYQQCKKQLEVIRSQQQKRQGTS

[3] = molecular target: T1, Mitogen-activated protein kinase kinase kinase 7 (Homo sapiens); settings: at 10 µM
[4] = molecular target: T2, Serine/threonine-protein kinase TAO1 (Homo sapiens) (UniProt Q7L7X3); settings: at 1 µM
T2 sequence (whole entry): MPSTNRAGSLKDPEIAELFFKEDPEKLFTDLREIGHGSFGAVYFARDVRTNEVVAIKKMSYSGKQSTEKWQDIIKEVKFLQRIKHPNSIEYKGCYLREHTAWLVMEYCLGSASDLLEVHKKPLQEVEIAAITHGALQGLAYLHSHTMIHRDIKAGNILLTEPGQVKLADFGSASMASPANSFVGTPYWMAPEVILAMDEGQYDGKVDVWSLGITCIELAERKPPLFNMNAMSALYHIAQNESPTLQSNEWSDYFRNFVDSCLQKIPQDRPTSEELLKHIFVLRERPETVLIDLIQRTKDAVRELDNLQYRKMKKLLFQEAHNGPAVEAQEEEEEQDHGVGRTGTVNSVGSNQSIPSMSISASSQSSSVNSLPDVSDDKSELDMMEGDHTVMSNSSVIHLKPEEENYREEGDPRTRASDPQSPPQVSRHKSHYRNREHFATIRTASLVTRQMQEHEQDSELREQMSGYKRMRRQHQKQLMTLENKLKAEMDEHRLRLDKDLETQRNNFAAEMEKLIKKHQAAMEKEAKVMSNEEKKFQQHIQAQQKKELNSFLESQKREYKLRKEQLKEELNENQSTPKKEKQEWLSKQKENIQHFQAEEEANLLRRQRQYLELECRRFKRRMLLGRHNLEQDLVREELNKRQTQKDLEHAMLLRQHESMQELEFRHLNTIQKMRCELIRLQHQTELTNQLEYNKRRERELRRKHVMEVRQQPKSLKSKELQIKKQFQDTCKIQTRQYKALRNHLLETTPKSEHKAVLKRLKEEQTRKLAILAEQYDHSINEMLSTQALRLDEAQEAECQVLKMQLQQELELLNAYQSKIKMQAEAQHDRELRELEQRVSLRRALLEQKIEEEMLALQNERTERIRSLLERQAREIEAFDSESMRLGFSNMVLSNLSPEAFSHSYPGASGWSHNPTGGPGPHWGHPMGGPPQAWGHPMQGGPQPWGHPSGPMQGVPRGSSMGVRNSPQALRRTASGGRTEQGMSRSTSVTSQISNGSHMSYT

[5] = molecular target: T2, Serine/threonine-protein kinase TAO1 (Homo sapiens); settings: at 10 µM
[6] = molecular target: T3, Serine/threonine-protein kinase TAO2 (Homo sapiens) (UniProt Q9UL54); settings: at 1 µM
T3 sequence (whole entry): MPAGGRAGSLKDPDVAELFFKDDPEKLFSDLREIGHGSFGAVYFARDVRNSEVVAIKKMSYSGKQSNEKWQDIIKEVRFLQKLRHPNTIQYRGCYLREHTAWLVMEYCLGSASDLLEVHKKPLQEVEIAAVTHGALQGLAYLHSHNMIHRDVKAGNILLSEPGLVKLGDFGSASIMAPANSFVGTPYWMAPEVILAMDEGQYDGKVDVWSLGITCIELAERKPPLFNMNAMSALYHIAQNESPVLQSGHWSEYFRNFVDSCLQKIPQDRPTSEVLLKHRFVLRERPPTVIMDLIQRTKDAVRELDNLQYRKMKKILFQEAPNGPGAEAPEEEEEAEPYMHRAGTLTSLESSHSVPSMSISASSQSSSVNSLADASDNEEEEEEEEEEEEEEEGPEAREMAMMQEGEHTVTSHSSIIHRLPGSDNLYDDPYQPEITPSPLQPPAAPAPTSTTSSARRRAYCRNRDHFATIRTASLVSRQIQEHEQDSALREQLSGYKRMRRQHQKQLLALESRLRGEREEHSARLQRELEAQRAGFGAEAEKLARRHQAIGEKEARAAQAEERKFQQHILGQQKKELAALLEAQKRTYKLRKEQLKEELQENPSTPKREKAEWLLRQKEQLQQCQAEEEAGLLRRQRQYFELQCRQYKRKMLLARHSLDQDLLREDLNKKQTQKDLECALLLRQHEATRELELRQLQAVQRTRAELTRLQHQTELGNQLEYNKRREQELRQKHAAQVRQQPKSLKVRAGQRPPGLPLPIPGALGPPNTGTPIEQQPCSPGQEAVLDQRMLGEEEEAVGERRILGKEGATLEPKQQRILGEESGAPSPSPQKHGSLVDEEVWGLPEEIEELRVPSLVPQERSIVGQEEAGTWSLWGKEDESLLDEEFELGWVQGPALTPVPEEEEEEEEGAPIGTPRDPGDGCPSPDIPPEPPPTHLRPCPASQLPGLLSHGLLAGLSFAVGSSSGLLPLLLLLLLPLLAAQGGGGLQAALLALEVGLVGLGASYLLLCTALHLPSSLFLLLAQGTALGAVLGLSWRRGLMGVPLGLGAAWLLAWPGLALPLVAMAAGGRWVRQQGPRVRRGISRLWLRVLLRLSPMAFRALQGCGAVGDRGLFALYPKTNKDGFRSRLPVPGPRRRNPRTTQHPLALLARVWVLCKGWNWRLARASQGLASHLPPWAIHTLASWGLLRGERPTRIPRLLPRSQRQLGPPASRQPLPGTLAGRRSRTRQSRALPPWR

[7] = molecular target: T3, Serine/threonine-protein kinase TAO2 (Homo sapiens); settings: at 10 µM
[8] = molecular target: T4, Serine/threonine-protein kinase TAO3 (Homo sapiens) (UniProt Q9H2K8); settings: at 1 µM
T4 sequence (whole entry): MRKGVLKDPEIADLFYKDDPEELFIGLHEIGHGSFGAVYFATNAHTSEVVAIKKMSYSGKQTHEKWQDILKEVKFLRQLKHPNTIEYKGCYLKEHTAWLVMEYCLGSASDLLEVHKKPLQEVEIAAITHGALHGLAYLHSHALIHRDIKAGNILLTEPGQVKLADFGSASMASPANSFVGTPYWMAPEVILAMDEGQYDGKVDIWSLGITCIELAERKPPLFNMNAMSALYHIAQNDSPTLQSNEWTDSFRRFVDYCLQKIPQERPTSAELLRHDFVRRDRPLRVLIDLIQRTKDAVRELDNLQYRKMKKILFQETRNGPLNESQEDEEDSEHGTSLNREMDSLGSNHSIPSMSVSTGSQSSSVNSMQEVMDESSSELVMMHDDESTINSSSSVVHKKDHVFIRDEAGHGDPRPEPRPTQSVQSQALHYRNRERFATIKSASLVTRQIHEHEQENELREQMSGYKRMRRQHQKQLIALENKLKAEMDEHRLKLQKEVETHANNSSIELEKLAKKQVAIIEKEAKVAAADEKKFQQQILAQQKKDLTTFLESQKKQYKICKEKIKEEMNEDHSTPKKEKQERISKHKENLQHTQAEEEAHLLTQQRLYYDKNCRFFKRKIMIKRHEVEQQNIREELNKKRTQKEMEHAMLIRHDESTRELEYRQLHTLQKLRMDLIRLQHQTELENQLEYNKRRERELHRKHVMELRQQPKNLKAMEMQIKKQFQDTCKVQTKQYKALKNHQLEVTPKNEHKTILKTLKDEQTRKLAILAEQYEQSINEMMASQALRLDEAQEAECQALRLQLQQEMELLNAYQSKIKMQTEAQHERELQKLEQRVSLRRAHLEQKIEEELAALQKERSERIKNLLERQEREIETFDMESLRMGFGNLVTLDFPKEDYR

[9] = molecular target: T4, Serine/threonine-protein kinase TAO3 (Homo sapiens); settings: at 10 µM
[10] = molecular target: T5, Serine/threonine-protein kinase TBK1 (Homo sapiens) (UniProt Q9UHD2); settings: at 1 µM
T5 sequence (whole entry): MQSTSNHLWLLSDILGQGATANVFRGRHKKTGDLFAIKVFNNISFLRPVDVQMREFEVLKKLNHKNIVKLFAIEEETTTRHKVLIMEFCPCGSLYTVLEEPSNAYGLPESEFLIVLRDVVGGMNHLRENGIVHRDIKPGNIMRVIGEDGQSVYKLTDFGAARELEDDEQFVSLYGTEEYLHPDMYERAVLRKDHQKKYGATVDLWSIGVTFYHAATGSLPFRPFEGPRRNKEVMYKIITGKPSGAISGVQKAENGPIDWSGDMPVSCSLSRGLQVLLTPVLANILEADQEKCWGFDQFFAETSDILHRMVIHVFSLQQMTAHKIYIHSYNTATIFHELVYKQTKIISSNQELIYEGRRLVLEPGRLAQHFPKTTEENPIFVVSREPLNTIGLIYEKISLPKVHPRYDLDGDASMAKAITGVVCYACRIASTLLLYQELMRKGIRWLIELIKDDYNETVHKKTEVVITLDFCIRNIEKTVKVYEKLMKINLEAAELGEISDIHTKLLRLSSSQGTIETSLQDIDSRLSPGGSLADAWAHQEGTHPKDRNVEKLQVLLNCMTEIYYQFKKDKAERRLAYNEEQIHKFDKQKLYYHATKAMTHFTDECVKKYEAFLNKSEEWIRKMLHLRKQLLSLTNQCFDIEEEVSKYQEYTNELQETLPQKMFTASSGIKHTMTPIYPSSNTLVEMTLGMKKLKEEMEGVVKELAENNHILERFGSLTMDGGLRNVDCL

[11] = molecular target: T5, Serine/threonine-protein kinase TBK1 (Homo sapiens); settings: at 10 µM
[12] = molecular target: T6, TGF-beta receptor type-1 (Homo sapiens) (UniProt P36897); settings: at 1 µM
T6 sequence (whole entry): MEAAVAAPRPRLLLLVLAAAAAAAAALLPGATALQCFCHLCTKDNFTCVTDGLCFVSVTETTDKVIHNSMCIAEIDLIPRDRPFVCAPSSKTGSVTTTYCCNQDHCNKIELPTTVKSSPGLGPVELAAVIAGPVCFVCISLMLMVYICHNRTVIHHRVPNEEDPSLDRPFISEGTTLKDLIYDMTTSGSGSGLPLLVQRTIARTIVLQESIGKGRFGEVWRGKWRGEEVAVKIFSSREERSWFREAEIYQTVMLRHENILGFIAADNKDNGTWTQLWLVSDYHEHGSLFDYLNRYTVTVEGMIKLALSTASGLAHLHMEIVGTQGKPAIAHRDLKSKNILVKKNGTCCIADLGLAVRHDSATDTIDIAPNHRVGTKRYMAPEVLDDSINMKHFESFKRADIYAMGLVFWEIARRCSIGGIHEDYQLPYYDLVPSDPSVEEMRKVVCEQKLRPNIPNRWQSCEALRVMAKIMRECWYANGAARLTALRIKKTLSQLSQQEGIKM

[13] = molecular target: T6, TGF-beta receptor type-1 (Homo sapiens); settings: at 10 µM
[14] = molecular target: Insulin-like growth factor 1 receptor (Homo sapiens) (UniProt P08069); settings: at 1 µM
[15] = molecular target: Insulin-like growth factor 1 receptor (Homo sapiens) (UniProt P08069); settings: at 10 µM
[16] = molecular target: T7, Inhibitor of nuclear factor kappa-B kinase subunit beta (Homo sapiens) (UniProt O14920); settings: at 1 µM
T7 sequence (whole entry): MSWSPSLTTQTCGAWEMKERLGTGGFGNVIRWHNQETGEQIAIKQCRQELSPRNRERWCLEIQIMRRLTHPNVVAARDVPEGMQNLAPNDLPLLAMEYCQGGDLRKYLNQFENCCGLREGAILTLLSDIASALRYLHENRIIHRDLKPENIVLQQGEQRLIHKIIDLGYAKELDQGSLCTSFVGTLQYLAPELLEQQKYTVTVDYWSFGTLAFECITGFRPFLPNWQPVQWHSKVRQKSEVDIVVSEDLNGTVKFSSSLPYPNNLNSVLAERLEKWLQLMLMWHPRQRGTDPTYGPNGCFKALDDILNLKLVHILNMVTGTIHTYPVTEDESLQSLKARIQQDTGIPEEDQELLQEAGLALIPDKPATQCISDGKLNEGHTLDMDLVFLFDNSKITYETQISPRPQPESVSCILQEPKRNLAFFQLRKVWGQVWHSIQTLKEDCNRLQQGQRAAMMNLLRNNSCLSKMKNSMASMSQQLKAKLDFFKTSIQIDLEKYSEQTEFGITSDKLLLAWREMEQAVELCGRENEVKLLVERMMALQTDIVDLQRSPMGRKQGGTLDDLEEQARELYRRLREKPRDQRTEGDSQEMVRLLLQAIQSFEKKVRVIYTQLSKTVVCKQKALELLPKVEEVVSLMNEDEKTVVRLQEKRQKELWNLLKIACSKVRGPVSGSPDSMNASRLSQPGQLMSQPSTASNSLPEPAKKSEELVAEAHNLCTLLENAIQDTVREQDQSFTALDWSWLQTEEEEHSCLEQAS

[17] = molecular target: T7, Inhibitor of nuclear factor kappa-B kinase subunit beta (Homo sapiens); settings: at 10 µM
[18] = molecular target: Insulin receptor (Homo sapiens) (UniProt P06213); settings: at 1 µM
Sequence of Insulin receptor (Homo sapiens) (P06213 28-758 limits assumed): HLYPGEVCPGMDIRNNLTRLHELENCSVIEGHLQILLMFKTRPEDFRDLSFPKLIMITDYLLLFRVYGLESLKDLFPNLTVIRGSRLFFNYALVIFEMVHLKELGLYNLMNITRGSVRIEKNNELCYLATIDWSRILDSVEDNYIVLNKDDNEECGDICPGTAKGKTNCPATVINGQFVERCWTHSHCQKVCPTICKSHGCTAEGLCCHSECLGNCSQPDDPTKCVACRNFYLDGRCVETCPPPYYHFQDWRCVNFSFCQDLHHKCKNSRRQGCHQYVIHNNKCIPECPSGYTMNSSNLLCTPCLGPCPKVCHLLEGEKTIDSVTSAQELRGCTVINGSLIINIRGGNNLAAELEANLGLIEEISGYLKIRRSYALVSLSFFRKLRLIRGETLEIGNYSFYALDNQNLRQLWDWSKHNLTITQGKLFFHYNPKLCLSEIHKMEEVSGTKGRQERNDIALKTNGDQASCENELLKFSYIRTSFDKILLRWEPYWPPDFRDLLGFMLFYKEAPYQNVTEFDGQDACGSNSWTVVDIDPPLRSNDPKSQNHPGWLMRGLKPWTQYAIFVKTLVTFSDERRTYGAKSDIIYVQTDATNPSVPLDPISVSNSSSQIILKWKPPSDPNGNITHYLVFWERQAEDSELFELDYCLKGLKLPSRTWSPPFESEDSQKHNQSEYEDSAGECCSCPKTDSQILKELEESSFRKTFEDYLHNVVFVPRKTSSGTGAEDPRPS
Sequence of Insulin receptor (Homo sapiens) (P06213 763-1382 limits assumed): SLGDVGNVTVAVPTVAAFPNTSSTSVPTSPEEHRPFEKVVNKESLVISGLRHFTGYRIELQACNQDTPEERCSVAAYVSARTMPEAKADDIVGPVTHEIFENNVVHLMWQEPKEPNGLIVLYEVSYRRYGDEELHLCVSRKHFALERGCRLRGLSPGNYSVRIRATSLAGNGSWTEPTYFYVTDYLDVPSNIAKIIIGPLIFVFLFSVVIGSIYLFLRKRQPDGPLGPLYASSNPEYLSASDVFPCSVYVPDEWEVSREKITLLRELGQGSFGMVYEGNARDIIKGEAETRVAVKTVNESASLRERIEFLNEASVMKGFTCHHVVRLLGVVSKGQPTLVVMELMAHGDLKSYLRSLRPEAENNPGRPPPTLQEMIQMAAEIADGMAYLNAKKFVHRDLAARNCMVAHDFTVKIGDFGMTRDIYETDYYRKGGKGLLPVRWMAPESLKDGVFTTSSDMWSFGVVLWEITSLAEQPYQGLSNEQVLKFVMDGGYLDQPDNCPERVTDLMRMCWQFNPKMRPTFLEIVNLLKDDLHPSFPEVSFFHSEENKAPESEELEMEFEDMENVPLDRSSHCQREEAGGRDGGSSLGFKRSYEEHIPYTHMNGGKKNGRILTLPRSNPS

Sequence of Insulin-like growth factor 1 receptor (Homo sapiens) (P08069 31-736 limits assumed): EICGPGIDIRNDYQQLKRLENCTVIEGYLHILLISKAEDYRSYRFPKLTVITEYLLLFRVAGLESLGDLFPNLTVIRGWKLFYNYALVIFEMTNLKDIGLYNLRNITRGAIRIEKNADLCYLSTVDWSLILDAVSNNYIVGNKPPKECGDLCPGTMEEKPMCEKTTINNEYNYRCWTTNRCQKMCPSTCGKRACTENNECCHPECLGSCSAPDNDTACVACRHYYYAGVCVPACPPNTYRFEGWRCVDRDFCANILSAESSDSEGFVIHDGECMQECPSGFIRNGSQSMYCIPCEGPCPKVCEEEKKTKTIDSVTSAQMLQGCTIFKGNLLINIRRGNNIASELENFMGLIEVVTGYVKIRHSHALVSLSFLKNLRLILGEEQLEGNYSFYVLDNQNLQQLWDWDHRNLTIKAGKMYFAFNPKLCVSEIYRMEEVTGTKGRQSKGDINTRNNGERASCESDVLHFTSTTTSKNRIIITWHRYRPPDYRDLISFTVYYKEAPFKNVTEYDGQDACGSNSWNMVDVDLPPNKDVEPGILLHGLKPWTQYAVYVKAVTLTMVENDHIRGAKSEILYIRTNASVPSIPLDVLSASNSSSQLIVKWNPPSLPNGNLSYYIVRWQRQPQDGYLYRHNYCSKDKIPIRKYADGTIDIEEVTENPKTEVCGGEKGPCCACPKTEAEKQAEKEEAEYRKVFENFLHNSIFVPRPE
Sequence of Insulin-like growth factor 1 receptor (Homo sapiens) (P08069 741-1367 limits assumed): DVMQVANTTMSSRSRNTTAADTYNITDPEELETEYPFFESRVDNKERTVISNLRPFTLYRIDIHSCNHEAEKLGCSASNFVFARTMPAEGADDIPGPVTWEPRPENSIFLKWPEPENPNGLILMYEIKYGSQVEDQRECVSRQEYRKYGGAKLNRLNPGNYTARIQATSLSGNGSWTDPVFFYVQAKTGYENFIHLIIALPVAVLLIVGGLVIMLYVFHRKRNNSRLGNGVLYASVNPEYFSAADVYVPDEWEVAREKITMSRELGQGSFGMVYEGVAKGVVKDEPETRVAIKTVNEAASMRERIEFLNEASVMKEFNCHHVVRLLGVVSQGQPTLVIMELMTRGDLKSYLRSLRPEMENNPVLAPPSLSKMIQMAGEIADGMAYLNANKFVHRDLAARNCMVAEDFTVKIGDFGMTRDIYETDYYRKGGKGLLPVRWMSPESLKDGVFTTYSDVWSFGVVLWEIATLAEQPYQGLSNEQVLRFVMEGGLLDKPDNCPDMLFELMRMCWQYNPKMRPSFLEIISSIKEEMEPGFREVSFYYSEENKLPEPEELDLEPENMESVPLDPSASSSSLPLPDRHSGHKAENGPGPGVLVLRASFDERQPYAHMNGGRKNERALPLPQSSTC

CCN(CC)C(=O)c1ccc(Nc2nc(OCC3CCCCC3)c3nc[nH]c3n2)cc1
residual activity [1]: 13%
residual activity [2]: 47%
residual activity [3]: 7%
residual activity [4]: 52%
residual activity [5]: 10%
residual activity [6]: 51%
residual activity [7]: 6%
residual activity [8]: 70%
residual activity [9]: 16%
residual activity [10]: 15%
residual activity [11]: 2%
residual activity [12]: 82%
residual activity [13]: 50%
residual activity [14]: 70%
residual activity [15]: 16%
residual activity [16]: 94%
residual activity [17]: 69%
residual activity [18]: 95%
